Compound activity as filed in PubChem.
miR-21 act = qHTS Assay for Modulators of miRNAs and/orActivators of miR-21. HeLa miR-21 FLuc reporter, luciferase, 48 h. 340,000 tested, under 10 active. Potency, µM (series often up to 38.3 µM), hits mostly activators;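 further: miR-21 action dims this reporter so a rising signal means less miR-21 action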
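Luminescence from a firefly luciferase reporter carrying a miR-21 binding site downstream, stably expressed under a CMV promoter in HeLa cells that make miR-21 endogenously, reports miRNA modulation after 48 h compound exposure up to approximately 40uM final.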
uPA generation = qHTS for Inhibitors of Cell Surface uPA Generation. Potency, µM (doses to about 38.3 µM), usual class: inhibitors. 330,000 tested, 0.31% active. cell surface uPA generation assay, qHTS; active means well fitted inhibition curve with a large enough effect; inconclusive means small, poorly fitted or top-dose-only effect; inactive means no such curve, though single readings can be large or run the other way; tested in mouse RAW 264.7 cells; further: nearly all actives have a fitted effect of over 55% in size
DT40 TDP1 CPT = qHTS for Inhibitors of human tyrosyl-DNA phosphodiesterase 1 (TDP1): qHTS in cells in presence of CPT; chicken DT40 Tdp1-/-;hTDP1 cells + 20 nM CPT, ATP luminescence, 48 h; Potency, µM (highest dose often 46.2 µM), usual class: inhibitors; 420,000 tested, 12% active; AID 686979, 2013; further: nearly all actives have a fitted effect of over 55% in size
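Chicken DT40 Tdp1-/- cells complemented with human TDP1, 400 cells/well, exposed to compounds plus 20 nM camptothecin for at least 48 h at 37 C; viability read as ATP content by CellTiter-Glo luminescence.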
DT40 TDP1 no CPT = qHTS for Inhibitors of human tyrosyl-DNA phosphodiesterase 1 (TDP1): qHTS in cells in absence of CPT | Potency, µM (series often up to 46.2 µM), most hits filed as inhibitors | DT40 Tdp1-/- hTDP1 cells, no CPT, ATP luminescence, 48 h | 420,000 tested, 15% active; further: nearly all actives have a fitted effect of over 55% in size
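Compound effects on proliferation are scored in DT40 Tdp1-/-;hTDP1 cells in the absence of CPT. ATP levels (CellTiter-Glo luminescence) are recorded after a ≥48 hr, 37 °C incubation.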
TDP1 block = qHTS Assay for Inhibitors of Tyrosyl-DNA Phosphodiesterase (TDP1) | 350,000 tested, 0.28% active | recombinant TDP1, AlphaScreen DNA substrate cleavage | Potency, µM (top dose mostly 130 µM), usual class: inhibitors | Tyrosyl-DNA phosphodiesterase 1 (Homo sapiens), Q9NUW8; further: nearly all actives have a fitted effect of over 40% in size
Target sequence (Q9NUW8 whole entry, looked up): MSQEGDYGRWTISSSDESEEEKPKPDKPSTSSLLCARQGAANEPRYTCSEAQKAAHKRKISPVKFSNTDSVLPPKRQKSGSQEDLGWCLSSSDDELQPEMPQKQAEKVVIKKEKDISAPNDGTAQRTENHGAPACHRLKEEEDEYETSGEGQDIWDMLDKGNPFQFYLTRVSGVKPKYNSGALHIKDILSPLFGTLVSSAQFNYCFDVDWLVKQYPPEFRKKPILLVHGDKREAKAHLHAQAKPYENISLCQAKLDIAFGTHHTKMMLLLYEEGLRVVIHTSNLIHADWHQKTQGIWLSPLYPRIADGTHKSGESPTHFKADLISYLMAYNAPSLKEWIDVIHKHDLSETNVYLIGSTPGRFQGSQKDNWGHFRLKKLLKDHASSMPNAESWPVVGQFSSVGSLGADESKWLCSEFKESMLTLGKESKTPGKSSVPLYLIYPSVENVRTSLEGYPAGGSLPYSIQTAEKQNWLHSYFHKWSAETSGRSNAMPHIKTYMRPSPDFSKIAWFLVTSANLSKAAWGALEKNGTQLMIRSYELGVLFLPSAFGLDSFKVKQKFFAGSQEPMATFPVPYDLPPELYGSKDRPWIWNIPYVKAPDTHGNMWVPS
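Tdp1 1 nM final; 15 min RT w/ cpd; substrate 15 nM, 5 min; beads 10 ug/ml, 10 min; AlphaScreen read. Neg ctrl: no enzyme.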
Of the large screens only hits and unclear results are named; the others gave an inactive call; ! = not confirmed by another sample. A selection: hits, their analogues and other compounds. The true share with any hit is near 16%. Unless noted, the call rests on the fitted dose curve; in most records, active means well fitted curve in the direction sought with a large enough effect; inconclusive means small, poorly fitted or top-dose-only effect, or another doubt; inactive means no such curve, though single readings can be large; an effect the other way counts as inactive or inconclusive.

O=C(NCc1ccc(F)cc1)c1ccc[nH]1	none
CCC(C)Sc1nc2ccccc2n1CC(=O)O (stereo unspecified)	none (no result: uPA generation)
O=C(Nc1ccccc1O)c1ccc(NS(=O)(=O)c2cccc3cccnc23)cc1	uPA generation 7.08µM, DT40 TDP1 CPT 4.11µM, DT40 TDP1 no CPT 7.31µM (no result: TDP1 block)
CCC(Sc1nc2ncnc(N)c2[nH]1)C(=O)O (stereo unspecified)	none
CCn1c2c(c3cc(OCC(C)C)ccc31)CCCC2=O	DT40 TDP1 CPT 16.4µM, DT40 TDP1 no CPT 20.6µM
CCCNC(=O)c1ccc(N2CCC3(CC2)CC(c2cccc(Br)c2)=NO3)c(NC(=O)c2ccccc2)c1	DT40 TDP1 CPT inconclusive, DT40 TDP1 no CPT 23µM (no result: miR-21 act)
Cc1ccccc1NC(=S)NC(=O)/C=C/c1ccco1	none
Cc1ccc(N=Nc2ccc(O)c3ncccc23)cc1	DT40 TDP1 CPT 13µM, DT40 TDP1 no CPT 13µM
CCOC(=O)c1ncccc1NC(=O)CC(=O)Nc1cccnc1C(=O)OCC	none (no result: miR-21 act, TDP1 block)
CC(NC(=O)/C=C/c1ccco1)c1nc2ccccc2n1Cc1cccc(Cl)c1 (stereo unspecified)	DT40 TDP1 CPT inconclusive, DT40 TDP1 no CPT inconclusive
CCc1ccc(Nc2n[n+](-c3ccccc3)c(-c3cc(OC)c(OC)cc3Br)s2)cc1	DT40 TDP1 CPT 16µM, DT40 TDP1 no CPT inconclusive (no result: TDP1 block)
CC(C)CC(=O)NC(c1cccs1)c1ccc2cccnc2c1O (stereo unspecified)	DT40 TDP1 CPT 2.9µM, DT40 TDP1 no CPT 0.58µM
CC1=NOC(=O)/C1=C/c1ccc(O)c(Br)c1	DT40 TDP1 no CPT inconclusive (no result: TDP1 block)
CC(C)C[C@@H](C(=O)NCC1CCCO1)N1C(=O)N2CCc3c([nH]c4ccccc34)[C@@]2(C)C1=O (stereo partly specified)	DT40 TDP1 CPT inconclusive (no result: TDP1 block)
CC1=NOC(=O)/C1=C\c1ccc(-c2cccc(Cl)c2)o1	DT40 TDP1 CPT 5.8µM, DT40 TDP1 no CPT 5.2µM
COCC(C)n1c(-c2ccc3c(c2)NC(=O)CO3)csc1=Nc1ccc(OC(F)F)cc1 (stereo unspecified)	DT40 TDP1 CPT 5.2µM, DT40 TDP1 no CPT 6.5µM
O=C(CNC(=O)/C=C/c1ccco1)N=Nc1c(O)[nH]c2ccccc12	TDP1 block 40µM
COc1cccc(/C=C/C(=O)OCC(=O)Nc2ccc3c(c2)OCO3)c1	none (no result: miR-21 act, uPA generation, TDP1 block)
C=CCN(C(=O)OC(C)(C)C)S(=O)(=O)NCc1ccccc1	none (no result: miR-21 act)
COc1ccc(C(C(=O)NCc2ccccc2)N(Cc2ccco2)C(=O)c2snc(C(N)=O)c2N)cc1 (stereo unspecified)	DT40 TDP1 CPT inconclusive, DT40 TDP1 no CPT inconclusive (no result: TDP1 block)
CN(C)CCN(Cc1cccs1)c1ccccn1	DT40 TDP1 CPT inconclusive, DT40 TDP1 no CPT 24µM!
C=C1CCN(CC(=O)OC)S(=O)(=O)c2ccccc21	none
COc1ccc(C=NNC(=O)c2ccccc2NS(=O)(=O)c2cccs2)cc1O	none (no result: miR-21 act)
O=c1[nH]nc(Cc2ccccc2)c2ccccc12	DT40 TDP1 CPT 7.3µM
c1ccc(C(c2nnnn2Cc2ccco2)N2CCN(c3nc4ccccc4s3)CC2)cc1 (stereo unspecified)	DT40 TDP1 CPT inconclusive, DT40 TDP1 no CPT 14.6µM
CC(=O)Nc1ccc(/C(C)=N/Nc2nc(Nc3cccc4ccccc34)nc(N3CCOCC3)n2)cc1	DT40 TDP1 CPT 21µM, DT40 TDP1 no CPT 21µM
N#CC(C#N)=CC1=C2OC(c3ccccc3)=CC(c3ccccc3)=C2CCC1	DT40 TDP1 CPT 26µM, DT40 TDP1 no CPT 13µM
OC(CNc1nc(-c2cccnc2)nc2ccccc12)c1ccccc1 (stereo unspecified)	DT40 TDP1 CPT 14.6µM, DT40 TDP1 no CPT 23.1µM
Cc1nc(N2CCN(Cc3ccc4c(c3)OCO4)CC2)c2oc3ccccc3c2n1	DT40 TDP1 CPT 7.31µM, DT40 TDP1 no CPT 9.2µM (no result: miR-21 act, TDP1 block)
CCOC(=O)/C(N=Nc1c(C)n(C)n(-c2ccccc2)c1=O)=C(/O)c1ccccc1	none
COc1ccc(-c2nc3ccccc3c(=O)n2CCOc2ccc(C)cc2C)cc1	none
COc1cccc(/C=N/n2c(N)c(S(=O)(=O)c3cccs3)c3nc4ccccc4nc32)c1OC	DT40 TDP1 CPT 7.31µM, DT40 TDP1 no CPT 5.8µM (no result: uPA generation)
NC1=NC(=O)C(Cc2ccc(F)cc2)S1 (stereo unspecified)	none (no result: TDP1 block)
Cn1cnnc1SCc1ccccc1[N+](=O)[O-]	none
CC(NCCCOc1cccc2ccccc12)c1ccccc1 (stereo unspecified)	miR-21 act inconclusive, DT40 TDP1 CPT inconclusive, DT40 TDP1 no CPT 18µM (no result: TDP1 block)
O=C(NCC(c1cccnc1)N1CCN(c2ccc(F)cc2)CC1)c1ccc2c(c1)OCO2 (stereo unspecified)	DT40 TDP1 CPT 16.4µM, DT40 TDP1 no CPT 8.2µM
NC1(C(=O)O)CSSC1	DT40 TDP1 no CPT 7.3µM (no result: miR-21 act, TDP1 block)
CCOC(=O)c1[nH]c2c(c1Cc1ccccc1C)C(=O)CC(c1cc(OC)ccc1OC)C2 (stereo unspecified)	DT40 TDP1 CPT inconclusive, DT40 TDP1 no CPT inconclusive (no result: uPA generation)
Cc1[nH]n(C2=NCCS2)c(=O)c1N=Nc1cccc(C(F)(F)F)c1	uPA generation inconclusive, DT40 TDP1 CPT 3.7µM, DT40 TDP1 no CPT 2.6µM
COc1ccc(C(=O)C2CCCN(Cc3c(F)ccc(F)c3F)C2)c(OC)c1 (stereo unspecified)	DT40 TDP1 no CPT inconclusive
Cc1csc(NC(=O)CSc2nc3[nH]ncc3c(=O)[nH]2)n1	DT40 TDP1 CPT inconclusive, DT40 TDP1 no CPT 29µM
CC1Cc2nc(SCC(=O)NCCc3ccccc3)n(C)c(=O)c2S1 (stereo unspecified)	none
OCC1(CO)COC(C(Cl)(Cl)Cl)OC1	none (no result: miR-21 act, uPA generation)
CCN(c1ccccc1)S(=O)(=O)c1ccc(OC)c(NC(=O)C2CC2)c1	none (no result: miR-21 act)
COc1cccc(CN(C)C(=O)C(CCSC)NS(=O)(=O)c2ccc3c(c2)OCCO3)c1OC (stereo unspecified)	DT40 TDP1 CPT 16.4µM, DT40 TDP1 no CPT 13µM (no result: miR-21 act)
Cc1ccccc1CSc1cn(CC(=O)N2CCCCCC2)c2ccccc12	DT40 TDP1 CPT inconclusive, DT40 TDP1 no CPT 23.1µM (no result: uPA generation)
COC(=O)c1c(-c2ccc(F)cc2)noc1N	none (no result: uPA generation)
O=C(Nc1ccc(C(=O)N2CCCC(CO)C2)cc1)c1ccc(Br)o1 (stereo unspecified)	none (no result: miR-21 act)
COc1ccc(-c2onc(C)c2C)cc1S(=O)(=O)N1CCc2ccccc21	DT40 TDP1 CPT 16µM, DT40 TDP1 no CPT inconclusive (no result: uPA generation)
COc1ccc(C2Sc3ccccc3N(CCN(C)C)C(=O)[C@@H]2OC(C)=O)cc1 (stereo partly specified)	DT40 TDP1 CPT inconclusive, DT40 TDP1 no CPT inconclusive (no result: miR-21 act, uPA generation)
COc1ccc(C(NC(=O)c2ccc(-c3ccccc3)cc2)c2ccccc2)cc1 (stereo unspecified)	DT40 TDP1 CPT 13µM, DT40 TDP1 no CPT 13µM
O=C1NC[C@H](Cc2ccc(O)cc2)N(C[C@@H]2CCCN2C[C@H](Cc2ccccc2)N2C[C@H](Cc3ccc(O)cc3)N(CCc3ccccc3)C(=O)C2=O)C1=O	DT40 TDP1 CPT inconclusive, DT40 TDP1 no CPT 18µM (no result: miR-21 act, uPA generation, TDP1 block)
